Reference: paper PMC7862700, “An all-to-all approach to the identification of sequence-specific readers for epigenetic DNA modifications on cytosine”

Columns and labels:
Experiment in all cases: DAPPL (digital affinity profiling via proximity ligation, sequencing); 10 mM Tris-HCl pH 7.5, 50 mM NaCl, 1 mM DTT, 4% glycerol, room temperature, 30 min; GST-TFs on glutathione beads, 16-mer random dsDNA library, 0.1% formaldehyde crosslink after washing; high values mean tight binding
[1] = target: T1, FLI1 (Homo sapiens, UniProt Q01543 1-452); conditions: protein: recombinant; tags: N-terminal GST; dsDNA, one strand shown
T1 sequence: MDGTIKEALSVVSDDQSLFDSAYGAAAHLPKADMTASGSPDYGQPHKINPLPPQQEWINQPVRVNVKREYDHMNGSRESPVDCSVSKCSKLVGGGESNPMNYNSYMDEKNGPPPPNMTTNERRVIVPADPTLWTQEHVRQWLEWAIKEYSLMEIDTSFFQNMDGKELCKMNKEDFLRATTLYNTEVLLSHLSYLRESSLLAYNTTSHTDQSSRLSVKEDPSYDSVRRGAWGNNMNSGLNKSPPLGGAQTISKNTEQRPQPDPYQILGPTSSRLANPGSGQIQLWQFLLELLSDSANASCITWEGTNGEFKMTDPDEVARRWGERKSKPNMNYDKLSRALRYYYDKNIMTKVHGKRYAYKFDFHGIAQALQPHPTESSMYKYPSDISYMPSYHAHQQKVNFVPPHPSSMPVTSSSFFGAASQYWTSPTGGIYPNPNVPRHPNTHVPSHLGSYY
Procedure, shortened: (§1)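 Human transcription factors fused to GST were expressed in yeast, captured on glutathione beads, given DNA barcodes and pooled with a GST-only negative control. Pools were incubated with 200 nmole of a 16-mer random double-stranded DNA library in Tris/NaCl/DTT/glycerol buffer at room temperature for 30 min. They were then washed, crosslinked with 0.1% formaldehyde, proximity-ligated (BsaI/T4 ligase, 1 h, 37 °C), PCR-amplified and sequenced on an Illumina NextSeq500. Binding signal is each 6-mer's read frequency for a factor divided by its frequency for the GST control.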

[2] = target: T2, ELK1 (Homo sapiens, UniProt P19419 1-428); conditions: protein: recombinant; tags: N-terminal GST; dsDNA, one strand shown
T2 sequence: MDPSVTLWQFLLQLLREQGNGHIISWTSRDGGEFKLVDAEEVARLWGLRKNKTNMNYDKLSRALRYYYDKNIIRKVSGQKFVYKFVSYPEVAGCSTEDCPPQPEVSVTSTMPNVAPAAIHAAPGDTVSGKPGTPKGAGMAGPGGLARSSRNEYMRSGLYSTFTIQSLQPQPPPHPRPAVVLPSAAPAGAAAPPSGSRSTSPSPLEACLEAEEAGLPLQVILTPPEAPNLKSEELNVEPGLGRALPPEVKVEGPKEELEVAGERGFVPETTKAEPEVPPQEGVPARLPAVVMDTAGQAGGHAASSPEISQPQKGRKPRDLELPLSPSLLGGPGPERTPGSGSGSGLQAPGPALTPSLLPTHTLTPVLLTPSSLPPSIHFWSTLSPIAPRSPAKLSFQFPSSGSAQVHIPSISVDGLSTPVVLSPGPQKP
Procedure, shortened: as §1

[3] = target: T3, GABPA (Homo sapiens, UniProt Q06546 1-454); conditions: protein: recombinant; tags: N-terminal GST; dsDNA, one strand shown
T3 sequence: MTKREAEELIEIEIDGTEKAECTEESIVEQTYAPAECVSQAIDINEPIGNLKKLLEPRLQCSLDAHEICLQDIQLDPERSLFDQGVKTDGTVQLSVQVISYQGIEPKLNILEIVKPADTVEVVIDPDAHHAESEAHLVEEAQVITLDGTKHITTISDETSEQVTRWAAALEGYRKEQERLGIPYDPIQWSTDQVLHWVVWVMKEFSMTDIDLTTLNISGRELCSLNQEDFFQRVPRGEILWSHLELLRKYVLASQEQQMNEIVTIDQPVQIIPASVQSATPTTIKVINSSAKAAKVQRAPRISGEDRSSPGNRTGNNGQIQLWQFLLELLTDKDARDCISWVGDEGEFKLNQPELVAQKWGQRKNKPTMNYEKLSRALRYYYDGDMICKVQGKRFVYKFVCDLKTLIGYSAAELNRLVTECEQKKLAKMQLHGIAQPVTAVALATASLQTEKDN
Procedure, shortened: as §1

[4] = target: T4, ERG (Homo sapiens, UniProt P11308 1-479); conditions: protein: recombinant; tags: N-terminal GST; dsDNA, one strand shown
T4 sequence: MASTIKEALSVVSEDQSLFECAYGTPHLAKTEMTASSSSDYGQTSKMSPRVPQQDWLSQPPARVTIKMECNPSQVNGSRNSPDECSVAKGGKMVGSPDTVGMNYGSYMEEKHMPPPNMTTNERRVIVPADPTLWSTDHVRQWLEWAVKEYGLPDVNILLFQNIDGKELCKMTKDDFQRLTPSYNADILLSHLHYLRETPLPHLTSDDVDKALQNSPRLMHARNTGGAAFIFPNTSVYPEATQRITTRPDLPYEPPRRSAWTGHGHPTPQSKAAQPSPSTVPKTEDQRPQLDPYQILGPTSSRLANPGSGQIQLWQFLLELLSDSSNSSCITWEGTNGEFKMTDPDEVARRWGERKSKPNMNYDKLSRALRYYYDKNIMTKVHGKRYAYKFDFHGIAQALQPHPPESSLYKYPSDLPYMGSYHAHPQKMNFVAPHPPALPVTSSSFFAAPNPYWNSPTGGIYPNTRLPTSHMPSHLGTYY
Procedure, shortened: as §1

[5] = target: ELF1 (Homo sapiens, UniProt P32519 1-619); conditions: protein: recombinant; tags: N-terminal GST; dsDNA, one strand shown
ELF1, sequence (P32519 whole entry): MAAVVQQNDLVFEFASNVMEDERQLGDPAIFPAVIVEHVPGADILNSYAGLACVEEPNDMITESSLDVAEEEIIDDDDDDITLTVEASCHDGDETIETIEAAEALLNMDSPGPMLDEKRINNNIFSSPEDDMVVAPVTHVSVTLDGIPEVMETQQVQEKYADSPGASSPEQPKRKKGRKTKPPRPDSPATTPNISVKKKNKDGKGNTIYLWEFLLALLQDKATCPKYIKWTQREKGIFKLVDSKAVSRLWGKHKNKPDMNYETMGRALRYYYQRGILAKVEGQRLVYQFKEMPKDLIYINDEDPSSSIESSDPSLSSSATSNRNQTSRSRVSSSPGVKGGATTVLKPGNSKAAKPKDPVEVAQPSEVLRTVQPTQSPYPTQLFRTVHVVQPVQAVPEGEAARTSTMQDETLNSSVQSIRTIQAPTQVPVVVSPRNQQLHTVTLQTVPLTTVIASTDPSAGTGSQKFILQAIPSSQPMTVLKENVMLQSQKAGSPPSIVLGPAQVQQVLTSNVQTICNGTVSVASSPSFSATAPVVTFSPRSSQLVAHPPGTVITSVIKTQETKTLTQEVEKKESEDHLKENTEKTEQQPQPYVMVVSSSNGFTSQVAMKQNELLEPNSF
Procedure, shortened: as §1

[6] = target: T5, EHF (Homo sapiens, UniProt Q9NZC4 1-300); conditions: protein: recombinant; tags: N-terminal GST; dsDNA, one strand shown
T5 sequence: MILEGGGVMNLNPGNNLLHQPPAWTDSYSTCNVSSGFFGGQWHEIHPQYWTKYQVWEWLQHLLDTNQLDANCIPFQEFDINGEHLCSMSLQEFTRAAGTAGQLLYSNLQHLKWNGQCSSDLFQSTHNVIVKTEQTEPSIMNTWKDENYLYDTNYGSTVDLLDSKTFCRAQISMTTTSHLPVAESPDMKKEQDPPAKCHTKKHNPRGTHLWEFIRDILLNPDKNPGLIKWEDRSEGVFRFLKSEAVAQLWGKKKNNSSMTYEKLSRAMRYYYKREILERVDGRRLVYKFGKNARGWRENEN
Procedure, shortened: as §1

[7] = target: SPI1 (Homo sapiens, UniProt P17947 1-270); conditions: protein: recombinant; tags: N-terminal GST; dsDNA, one strand shown
Procedure, shortened: as §1

[8] = target: SPIB (Homo sapiens, UniProt Q01892 1-262); conditions: protein: recombinant; tags: N-terminal GST; dsDNA, one strand shown
SPIB, sequence (Q01892 whole entry): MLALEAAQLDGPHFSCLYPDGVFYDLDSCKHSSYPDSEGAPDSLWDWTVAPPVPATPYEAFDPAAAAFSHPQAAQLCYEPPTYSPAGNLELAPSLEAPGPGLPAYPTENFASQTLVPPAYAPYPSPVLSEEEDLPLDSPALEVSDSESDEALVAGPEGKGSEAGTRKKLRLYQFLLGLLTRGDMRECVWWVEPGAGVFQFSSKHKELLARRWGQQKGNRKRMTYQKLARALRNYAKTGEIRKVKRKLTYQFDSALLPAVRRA
Procedure, shortened: as §1

[9] = target: T6, ELK3 (Homo sapiens, UniProt P41970 1-407); conditions: protein: recombinant; tags: N-terminal GST; dsDNA, one strand shown
T6 sequence: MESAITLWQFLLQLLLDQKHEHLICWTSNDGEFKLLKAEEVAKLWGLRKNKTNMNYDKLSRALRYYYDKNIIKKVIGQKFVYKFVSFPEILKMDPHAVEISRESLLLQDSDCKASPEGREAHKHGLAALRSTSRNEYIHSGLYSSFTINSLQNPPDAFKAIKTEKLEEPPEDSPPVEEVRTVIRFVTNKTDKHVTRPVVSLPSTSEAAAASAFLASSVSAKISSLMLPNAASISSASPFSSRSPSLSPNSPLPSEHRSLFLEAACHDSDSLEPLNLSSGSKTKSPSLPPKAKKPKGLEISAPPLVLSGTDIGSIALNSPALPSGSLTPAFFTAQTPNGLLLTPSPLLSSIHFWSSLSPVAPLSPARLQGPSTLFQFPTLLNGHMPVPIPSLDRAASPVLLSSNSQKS
Procedure, shortened: as §1

[10] = target: T7, FEV (Homo sapiens, UniProt Q99581 1-238); conditions: protein: recombinant; tags: N-terminal GST; dsDNA, one strand shown
T7 sequence: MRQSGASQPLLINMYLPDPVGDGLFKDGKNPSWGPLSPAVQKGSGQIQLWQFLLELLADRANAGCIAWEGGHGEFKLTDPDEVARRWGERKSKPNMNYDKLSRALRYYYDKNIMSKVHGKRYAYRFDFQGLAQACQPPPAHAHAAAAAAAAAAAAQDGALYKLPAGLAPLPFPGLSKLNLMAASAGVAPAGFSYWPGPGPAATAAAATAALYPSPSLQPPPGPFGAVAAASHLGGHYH
Procedure, shortened: as §1

[11] = target: ETV5 (Homo sapiens, UniProt P41161 1-510); conditions: protein: recombinant; tags: N-terminal GST; dsDNA, one strand shown
ETV5, sequence (P41161 whole entry): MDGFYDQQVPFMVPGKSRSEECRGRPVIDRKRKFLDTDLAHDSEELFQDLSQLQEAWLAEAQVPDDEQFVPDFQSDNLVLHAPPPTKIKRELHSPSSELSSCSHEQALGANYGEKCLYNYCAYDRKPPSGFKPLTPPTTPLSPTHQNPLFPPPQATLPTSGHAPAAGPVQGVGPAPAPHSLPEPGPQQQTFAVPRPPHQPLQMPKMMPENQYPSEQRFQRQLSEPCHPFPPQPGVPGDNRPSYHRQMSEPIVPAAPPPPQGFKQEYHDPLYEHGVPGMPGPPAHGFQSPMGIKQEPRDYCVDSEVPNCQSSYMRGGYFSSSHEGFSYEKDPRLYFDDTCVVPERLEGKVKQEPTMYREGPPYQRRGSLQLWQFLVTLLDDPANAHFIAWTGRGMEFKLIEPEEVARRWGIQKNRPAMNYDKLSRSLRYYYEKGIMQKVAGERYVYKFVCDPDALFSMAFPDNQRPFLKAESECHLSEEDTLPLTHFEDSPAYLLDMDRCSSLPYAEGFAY
Procedure, shortened: as §1

[12] = target: HSF1 (Homo sapiens, UniProt Q00613 1-529); conditions: protein: recombinant; tags: N-terminal GST; chain copies: 3; dsDNA, one strand shown
HSF1, sequence (Q00613 whole entry): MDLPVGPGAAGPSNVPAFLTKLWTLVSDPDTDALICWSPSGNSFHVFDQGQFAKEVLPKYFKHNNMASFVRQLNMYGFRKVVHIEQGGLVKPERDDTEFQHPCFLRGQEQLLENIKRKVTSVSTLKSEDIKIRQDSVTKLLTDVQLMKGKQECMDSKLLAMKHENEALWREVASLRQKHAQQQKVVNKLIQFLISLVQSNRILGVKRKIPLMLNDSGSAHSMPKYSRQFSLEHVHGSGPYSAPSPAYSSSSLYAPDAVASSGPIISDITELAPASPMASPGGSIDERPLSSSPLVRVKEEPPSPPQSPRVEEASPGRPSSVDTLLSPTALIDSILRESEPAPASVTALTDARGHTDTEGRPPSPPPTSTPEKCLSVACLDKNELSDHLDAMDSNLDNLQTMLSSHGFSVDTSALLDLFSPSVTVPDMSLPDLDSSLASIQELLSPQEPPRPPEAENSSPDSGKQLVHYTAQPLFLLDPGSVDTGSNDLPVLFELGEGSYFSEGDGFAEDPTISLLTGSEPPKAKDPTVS
Procedure, shortened: as §1

[13] = target: T8, SPIC (Homo sapiens, UniProt Q8N5J4 1-248); conditions: protein: recombinant; tags: N-terminal GST; dsDNA, one strand shown
T8 sequence: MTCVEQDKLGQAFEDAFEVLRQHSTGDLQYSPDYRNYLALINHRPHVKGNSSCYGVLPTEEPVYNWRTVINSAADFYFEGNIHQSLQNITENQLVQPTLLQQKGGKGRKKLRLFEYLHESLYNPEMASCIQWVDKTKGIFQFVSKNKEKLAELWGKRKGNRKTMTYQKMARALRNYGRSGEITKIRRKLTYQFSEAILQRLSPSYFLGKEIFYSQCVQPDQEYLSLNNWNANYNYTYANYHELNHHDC
Procedure, shortened: as §1

[14] = target: ELF4 (Homo sapiens, UniProt Q99607 1-663); conditions: protein: recombinant; tags: N-terminal GST; dsDNA, one strand shown
ELF4, sequence (Q99607 whole entry): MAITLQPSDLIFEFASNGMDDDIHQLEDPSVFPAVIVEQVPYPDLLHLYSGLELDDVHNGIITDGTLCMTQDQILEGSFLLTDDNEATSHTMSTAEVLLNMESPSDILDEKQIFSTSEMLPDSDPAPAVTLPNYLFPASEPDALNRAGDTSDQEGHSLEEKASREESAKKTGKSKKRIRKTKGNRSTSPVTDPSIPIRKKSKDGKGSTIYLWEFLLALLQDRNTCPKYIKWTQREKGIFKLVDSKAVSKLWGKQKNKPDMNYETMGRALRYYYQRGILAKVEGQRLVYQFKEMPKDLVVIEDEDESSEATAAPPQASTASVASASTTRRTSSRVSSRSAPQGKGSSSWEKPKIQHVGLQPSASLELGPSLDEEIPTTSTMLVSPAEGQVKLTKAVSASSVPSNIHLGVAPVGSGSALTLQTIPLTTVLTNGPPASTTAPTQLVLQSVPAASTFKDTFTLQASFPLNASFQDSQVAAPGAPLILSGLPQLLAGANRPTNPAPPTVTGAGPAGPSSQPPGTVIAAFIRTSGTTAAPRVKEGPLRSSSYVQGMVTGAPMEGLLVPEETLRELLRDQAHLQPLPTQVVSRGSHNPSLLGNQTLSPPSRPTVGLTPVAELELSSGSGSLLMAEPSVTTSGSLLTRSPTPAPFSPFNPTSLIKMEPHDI
Procedure, shortened: as §1

[15] = target: T9, ELK4 (Homo sapiens, UniProt P28324-2 1-405); conditions: protein: recombinant; tags: N-terminal GST; dsDNA, one strand shown
T9 sequence: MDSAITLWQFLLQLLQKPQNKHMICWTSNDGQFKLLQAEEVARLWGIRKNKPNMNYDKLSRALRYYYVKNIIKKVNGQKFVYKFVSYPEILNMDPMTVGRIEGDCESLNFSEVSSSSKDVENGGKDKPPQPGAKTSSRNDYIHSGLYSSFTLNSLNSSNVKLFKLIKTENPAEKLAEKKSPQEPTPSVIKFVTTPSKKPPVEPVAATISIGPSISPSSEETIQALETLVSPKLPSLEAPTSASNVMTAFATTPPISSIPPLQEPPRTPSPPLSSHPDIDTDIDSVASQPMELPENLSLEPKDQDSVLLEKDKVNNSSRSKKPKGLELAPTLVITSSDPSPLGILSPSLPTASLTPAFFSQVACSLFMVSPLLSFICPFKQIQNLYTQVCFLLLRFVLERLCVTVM
Procedure, shortened: as §1

[16] = target: T10, ETV2 (Homo sapiens, UniProt O00321 1-342); conditions: protein: recombinant; tags: N-terminal GST; dsDNA, one strand shown
T10 sequence: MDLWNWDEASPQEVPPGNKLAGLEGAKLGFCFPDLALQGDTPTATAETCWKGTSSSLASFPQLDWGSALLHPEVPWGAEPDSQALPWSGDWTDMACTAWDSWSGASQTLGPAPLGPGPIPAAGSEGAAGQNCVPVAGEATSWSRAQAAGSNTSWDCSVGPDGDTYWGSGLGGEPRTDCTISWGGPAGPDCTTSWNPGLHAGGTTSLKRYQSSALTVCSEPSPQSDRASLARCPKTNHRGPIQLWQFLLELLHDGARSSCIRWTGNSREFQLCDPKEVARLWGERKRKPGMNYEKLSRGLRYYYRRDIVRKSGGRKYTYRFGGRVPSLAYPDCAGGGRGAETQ
Procedure, shortened: as §1

[17] = target: T11, ELF3 (Homo sapiens, UniProt P78545 1-371); conditions: protein: recombinant; tags: N-terminal GST; dsDNA, one strand shown
T11 sequence: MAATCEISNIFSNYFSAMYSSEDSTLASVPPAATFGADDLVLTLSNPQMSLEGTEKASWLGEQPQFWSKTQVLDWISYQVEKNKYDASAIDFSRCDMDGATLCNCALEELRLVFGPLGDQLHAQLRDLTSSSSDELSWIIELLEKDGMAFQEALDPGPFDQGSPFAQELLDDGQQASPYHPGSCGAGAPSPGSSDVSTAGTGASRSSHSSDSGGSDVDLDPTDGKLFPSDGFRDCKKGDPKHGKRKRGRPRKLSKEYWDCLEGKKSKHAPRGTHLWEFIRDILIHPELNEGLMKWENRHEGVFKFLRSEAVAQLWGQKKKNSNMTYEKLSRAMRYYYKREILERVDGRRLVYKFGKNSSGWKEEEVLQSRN
Procedure, shortened: as §1

[18] = target: CRX (Homo sapiens, UniProt O43186 1-299); conditions: protein: recombinant; tags: N-terminal GST; dsDNA, one strand shown
CRX, sequence (O43186 whole entry): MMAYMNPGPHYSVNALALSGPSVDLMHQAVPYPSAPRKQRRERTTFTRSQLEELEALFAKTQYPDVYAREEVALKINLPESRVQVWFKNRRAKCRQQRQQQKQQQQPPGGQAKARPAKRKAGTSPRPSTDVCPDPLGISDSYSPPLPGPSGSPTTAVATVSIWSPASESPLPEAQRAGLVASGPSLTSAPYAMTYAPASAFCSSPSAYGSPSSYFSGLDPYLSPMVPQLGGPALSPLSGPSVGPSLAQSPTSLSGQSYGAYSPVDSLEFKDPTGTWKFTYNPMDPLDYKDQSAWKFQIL
Procedure, shortened: as §1

[19] = target: ETV1 (Homo sapiens, UniProt P50549 1-477); conditions: protein: recombinant; tags: N-terminal GST; dsDNA, one strand shown
ETV1, sequence (P50549 whole entry): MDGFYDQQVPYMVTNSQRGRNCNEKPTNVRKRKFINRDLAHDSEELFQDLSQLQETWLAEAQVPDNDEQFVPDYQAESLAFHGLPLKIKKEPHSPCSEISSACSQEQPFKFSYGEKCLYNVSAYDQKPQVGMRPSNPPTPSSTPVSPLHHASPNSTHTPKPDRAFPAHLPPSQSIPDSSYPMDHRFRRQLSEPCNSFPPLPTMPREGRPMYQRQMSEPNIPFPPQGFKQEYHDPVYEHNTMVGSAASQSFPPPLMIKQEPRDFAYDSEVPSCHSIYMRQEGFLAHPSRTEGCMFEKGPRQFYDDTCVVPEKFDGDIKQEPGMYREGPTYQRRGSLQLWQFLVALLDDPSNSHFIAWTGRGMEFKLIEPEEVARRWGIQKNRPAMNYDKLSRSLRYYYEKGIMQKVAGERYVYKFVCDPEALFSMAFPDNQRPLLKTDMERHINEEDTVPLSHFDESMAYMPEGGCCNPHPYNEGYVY
Procedure, shortened: as §1

For TTGACA, the binding signal [1] was 1.38 fold enrichment (6-mer frequency, TF over GST control), the binding signal [2] was 1.37 fold enrichment (6-mer frequency, TF over GST control) and the binding signal [3] was 1.44 fold enrichment (6-mer frequency, TF over GST control). For the same sequence, the binding signal [4] was 1.34 fold enrichment (6-mer frequency, TF over GST control), the binding signal [5] was 1.37 fold enrichment (6-mer frequency, TF over GST control) and the binding signal [6] was 1.29 fold enrichment (6-mer frequency, TF over GST control). The binding signal [7] was 1.25 fold enrichment (6-mer frequency, TF over GST control), the binding signal [8] was 1.28 fold enrichment (6-mer frequency, TF over GST control) and the binding signal [9] was 1.28 fold enrichment (6-mer frequency, TF over GST control). For the same sequence, the binding signal [10] was 1.34 fold enrichment (6-mer frequency, TF over GST control), the binding signal [11] was 1.28 fold enrichment (6-mer frequency, TF over GST control) and the binding signal [12] was 1.19 fold enrichment (6-mer frequency, TF over GST control). For the same sequence, the binding signal [13] was 1.21 fold enrichment (6-mer frequency, TF over GST control), the binding signal [14] was 1.3 fold enrichment (6-mer frequency, TF over GST control) and the binding signal [15] was 1.47 fold enrichment (6-mer frequency, TF over GST control). For the same sequence, the binding signal [16] was 1.36 fold enrichment (6-mer frequency, TF over GST control), the binding signal [17] was 1.51 fold enrichment (6-mer frequency, TF over GST control) and the binding signal [18] was 1.22 fold enrichment (6-mer frequency, TF over GST control). The binding signal [19] was 1.33 fold enrichment (6-mer frequency, TF over GST control).
